# Rows were chosen to be rich in hits. Some 2.4% of all compounds tested hit in one or more screens of this group.
# ERK AVP inh: blocks ERK signaling stimulated by vasopressin. HEK293-V1b, vasopressin-stimulated pERK AlphaScreen. Potency, µM (titrated, usually from 57.5 µM), for the others: top-dose activity, negative = inhibition, actives largely listed as inhibitors. actives 0.99% (n = 72,000); further: potency means the concentration at half of the fitted maximal effect; on the % scale 0 is the no-effect control and ±100 the full control effect; nearly all actives have a fitted effect of over 55% in size
#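 Phosphorylated ERK1/2 detected via AlphaScreen bead proximity in lysates of V1b-expressing HEK293 cells given 25 nM vasopressin for 5 min after 30 min compound exposure (37 °C). AC50 from Hill equation; basal DMSO 0%, vasopressin 100%.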
# YjeE inh: displaces an ADP probe from E. coli YjeE (TsaE); P0AF67; purified YjeE enzyme, qHTS inhibition assay; Potency, µM; actives 0.05% (n = 71,000); AID 605
#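 Purified YjeE (10 uM) with BODIPY Texas Red-labeled ADP probe (2 uM); compounds pin-transferred, 15 min at room temperature. Binding inhibition read as decreased fluorescence polarization; ADP titration as control.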
# BRCT inh red: BRCT-phosphoprotein interaction inhibition (red fluorophore) | P38398 | BRCT-phosphopeptide binding, red fluorescence polarization | Potency, µM (top dose mostly 76.9 µM), for inactives: at the top dose activity change, negative = inhibition, most hits filed as inhibitors | actives 0.03% (n = 75,000) | AID 892; further: on the % scale 0 is the no-effect control and ±100 the full control effect
#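 Fluorescence polarization: 100 nM His-tagged BRCA1 BRCT with 100 nM TAMRA-labelled phospho-BACH1 decapeptide, phosphate buffer pH 7.3 with 150 mM NaCl, DTT, 0.01% Tween 20; 12 min RT. Binding inhibition seen as FP decrease.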
# BRCT PPI green: blocks human BRCA1 BRCT binding to phosphopeptide, green readout. P38398. BRCA1 BRCT-phosphopeptide binding, green fluorescence polarization. Potency, µM (highest dose often 76.9 µM), inactives show top-dose activity change, negative = inhibition, usual class: inhibitors. actives 0.05% (n = 75,000);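 further: potency means the concentration at half of the fitted maximal effect; plate controls were peptide without protein for full effect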
#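 Fluorescence polarization: His-tagged BRCT (~35 kDa BRCA1 C-terminus, 250 nM) bound to 100 nM fluorescein-labeled phosphorylated 10-aa BACH1 peptide, pH 7.3 phosphate buffer with DTT and Tween 20. Compounds incubated 12 min at room temperature; inhibition read as lowered polarization.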
# ALOX15 inhib: blocks human 15-lipoxygenase activity. Potency, µM (top dose mostly 57.1 µM), for the others: at the top dose activity change, negative = inhibition, most hits filed as inhibitors. actives 1.4% (n = 74,000). purified 15hLO-1, xylenol orange hydroperoxide absorbance; further: potency means the concentration at half of the fitted maximal effect; on the % scale 0 is the no-effect control and ±100 the full control effect; nearly all actives have a fitted effect of over 55% in size
#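 Inhibition is scored from a chromogenic endpoint. After 15 min enzyme-compound contact, arachidonic acid (50 uM final) reacts 6 min with 40 nM 15hLO-1 at room temperature, then Fe-XO reagent is added for 30 min and absorbance ratio recorded.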
# DNA Pol III inh: inhibitors of bacterial DNA polymerase III holoenzyme; reconstituted DNA polymerase III holoenzyme replication, biochemical; Potency, µM (series often up to 57.1 µM), inactives show at the top dose activity change, negative = inhibition; actives 0.25% (n = 71,000); AID 603; further: potency means the concentration at half of the fitted maximal effect; on the % scale 0 is the no-effect control and ±100 the full control effect
#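 Reconstituted *E. coli* holoenzyme (0.35 nM Pol III, 1 nM beta, 154 nM SSB, 2 nM primase) was preincubated with compound for 15 min at RT. Synthesis on 1.4 nM ssM13Gori ran 35 min, then was stopped with PicoGreen/EDTA and read as dsDNA fluorescence.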
# An asterisk follows results filed as active; i = inactive; ? = inconclusive; . = not tested or not shown; ! = not confirmed by another sample; [ ] = dose if it differs, or a comment. The call rests on the fitted dose curve; in most records, active means well fitted curve in the direction sought with a large enough effect; inconclusive means small, poorly fitted or top-dose-only effect, or another doubt; inactive means no such curve, though single readings can be large; an effect the other way counts as inactive or inconclusive.
SMILES,ERK AVP inh,YjeE inh,BRCT inh red,BRCT PPI green,ALOX15 inhib,DNA Pol III inh
O=C(O)[C@H]1CCCC[C@@H]1c1c2ccc(=O)c(O)c-2oc2c(O)c(O)ccc12,-12%[11.5 µM],i,-24%[15.4 µM],-10%[15.4 µM],?,0.32µM*
COc1ccc(O)c(/C=c2/sc3nc4cc(C)c(C)cc4n3c2=O)c1,3%,i,-2%,4%,?,-8%
COc1ccc(NC(=O)N(Cc2cc3cc(OC)ccc3[nH]c2=O)CC2CCCO2)cc1 (centres undefined),-22%,i,-1%,-5%,20µM*,?
CCOc1ccccc1OCc1nn2c(COc3ccccc3)nnc2s1,6%,i,-2%,-2%,3.2µM*,-5%
NCCCCCc1nnc(SCC(=O)c2ccc(Cl)cc2)o1,2%,i,1%,-1%,?,-1%
C=CCc1cccc(C2Nc3ccccc3C(=O)N2O)c1O (centres undefined),8%,i,-2%,1%,?,-1%
Cn1c(NCc2cccc(Br)c2)nc2ccccc21,32µM*,i,0%,-1%,10µM*,-7%
O=C1OC(O)C(C(Cl)Cl)=C1Cl (centres undefined),-1%,i,0%,-1%,-12%,-13%
CCOC(=O)C1=C(CS(=O)(=O)c2ccc(F)c(C)c2)NC(=O)NC1c1ccc(O)c(O)c1 (centres undefined),25µM*,i,-1%,-3%,?,-7%
c1ccc2c(c1)Cc1cc3ccccc3nc1-2,13µM*,i,-6%,1%,.,-19%
O=C(Oc1ccc2c(c1)OCO2)c1cc2c(s1)CCC2,-12%,i,-17%,-11%,20µM*,-29%
Cn1cc(C(=O)c2ccc(Cl)cc2)cc1-c1nc2ccccc2n1C,32µM*,i,0%,1%,-11%,1%
CSc1ccc(C2C(C#N)=C(N)Oc3c2ccc(=O)c2c(C)oc(C)c32)cc1 (centres undefined),?,i,1%,37%,16µM*,5%
C#CCN1C(C)=C(C(=O)OC)[C@@H](c2cccc([N+](=O)[O-])c2)C(C(=O)OCC)=C1C,-5%,i,1%,-2%,-9%,0%
CC(=O)OC1CC(C)OC(C)O1 (centres undefined),-17%,i,1%,-1%,-1%,-1%
O=C(Nc1ccc(F)cc1)N(CCCN1CCOCC1)Cc1cc2cc3c(cc2[nH]c1=O)OCCO3,-20%,i,0%,1%,-10%,-1%
COC(=O)COc1ccc(S(=O)(=O)NCCC2=CCCCC2)cc1,16%,i,-1%,-1%,-6%,-5%
CCc1cc(C=NC2CCCCC2)c(O)s1,?,i,0%,-4%,13µM*,-4%
CCCSC1=N/C(=C\C=C\c2ccco2)C(=O)S1,-29%,i,-30%,-10%,2.5µM*,1.3µM*
N#C[C@H](C(=O)O)C(c1c(Cl)cccc1Cl)[C@H](C#N)C(=O)O,-2%[11.5 µM],i,1%[15.4 µM],-1%[15.4 µM],0%[11.4 µM],-7%[11.4 µM]
N#CC1=C2SCN(c3ccccc3)CN2C(=O)CC1c1c(Cl)cccc1Cl (centres undefined),?,i,-1%,-1%,3.2µM*,-5%
N#CCCCSc1nnc(CSc2nc3ccccc3s2)n1-c1ccccc1,25µM*,i,-1%,8%,-11%,1%
COc1ccc(Nc2ccc3c(c2)=NC2(CCCCC2)[N+]=3[O-])cc1,16µM*,i,1%,2%,?,-9%
Cc1cc(-c2ccc(N=Nc3cc(S(=O)(=O)O)c4ccccc4c3N)c(C)c2)ccc1N=Nc1cc(S(=O)(=O)O)c2ccccc2c1N,?,i,-10%,-8%,0.4µM*,?
O=C(NCC(c1cccnc1)N1CCOCC1)Nc1ccccc1 (centres undefined),10%,i,0%,-3%,6%,-5%
SMILES,ERK AVP inh,YjeE inh,BRCT inh red,BRCT PPI green,ALOX15 inhib,DNA Pol III inh
O=C(Nc1cc(C(=O)Nc2ccc(S(=O)(=O)O)cc2S(=O)(=O)O)cc(C(=O)Nc2ccc(S(=O)(=O)O)cc2S(=O)(=O)O)c1)Nc1cc(C(=O)Nc2ccc(S(=O)(=O)O)cc2S(=O)(=O)O)cc(C(=O)Nc2ccc(S(=O)(=O)O)cc2S(=O)(=O)O)c1,-9%,i,48%,-3%,-4%[25.6 µM],4µM*
Cn1c(=O)[nH]c(=O)c2c1nc(Br)n2CCCSc1nc2ccccc2o1,32µM*,i,-1%,0%,-1%,-5%
CCCCNC(=O)C(c1ccc(OCC(=O)OC)c(C(=O)OC)c1)N(CCC1=CCCCC1)C(=O)CCCCCN1C(=O)NC(c2ccc(-c3ccccc3)cc2)C(C(=O)OCc2ccccc2)=C1C (centres undefined),-16%,i,-2%,-6%,-12%,-1%
Nc1nc2sc3c(c2c(=O)s1)CCCC3,-2%,i,-2%,-5%,0.79µM*,-3%
O=C(OCC#CCSc1nc2ccccc2s1)c1ccco1,20%,?,0%,1%,-1%,8%
Cc1ccc(NC(=O)c2cc(-c3cccc(O)c3)on2)cc1C,32µM*,i,-1%,-2%,-3%,4%
O=C(CC1Nc2ccccc2NC1=O)NC1CCCCC1 (centres undefined),8%,i,-2%,-1%,-1%,-1%
O=c1nc(NC2CCCC2)ccn1Cc1cccc(Br)c1,-13%,i,1%,2%,-12%,-3%
Cc1noc(C)c1-c1nc(NCCN2CCOCC2)c2ccccc2n1,-16%,i,0%,-1%,?,-2%
COc1cc(C(Nc2ccccn2)c2ccc3ccc(C)nc3c2O)cc(OC)c1O (centres undefined),26%,i,-1%,-2%,13µM*,8%
O=C(c1cc2c(s1)CCCC2)N1CCN(Cc2ccc3c(c2)OCO3)CC1,-22%,i,0%,-2%,-22%,6%
N#Cc1c(-c2ccco2)cc(C2CC2)nc1SCC(=O)c1ccccc1,8%,i,-1%,7%,16µM*,-2%
O=C(Cn1c(NCCO)nc2ccccc21)c1ccc(Cl)cc1,-6%,i,1%,1%,8%,-2%
N#CC1=C(N)C2=C(N3CCCCC3)CCCC2C1(C#N)C#N (centres undefined),7%,i,-8%,-5%,13µM*,-21%
N#Cc1ccc2c(c1)N(CCCN1CCC(O)CC1)c1ccccc1S2,35%,.,0%,-1%[3.08 µM],4%,.
N#CCCn1c(=O)cnc2cnc(Oc3ccccc3)nc21,-5%,i,0%,-1%,5%,-6%
Cc1ccc(-n2ncc3c(=O)n(CC(=O)N4CCCc5ccccc54)cnc32)cc1C,25µM*,i,1%,0%,-7%,0%
COc1ccc(CNc2cc(-c3ccccc3OC)ncn2)c(OC)c1,?,i,0%,-2%,25µM*,2%
Oc1ccc(Br)cc1-c1nc2cnccn2c1NC1CCCC1,32µM*,i,-2%,-10%,?,2%
COC(=O)c1[nH]c2ccccc2c1NC(=O)CN1CCN(c2cccc(OC)c2)C(C)C1 (centres undefined),32µM*,i,-1%,-1%,-18%,-1%
CN(C)c1ccc(-c2ccc3ncnc(NCc4ccccc4)c3c2)cc1,13µM*,i,-2%,-4%,-6%,-10%

# Screens: PubChem, National Center for Advancing Translational Sciences (NCATS)
